# From PMC4336329 (PLoS ONE, 2015)
# In all, about 310,000 compounds went through this assay and about 14,000 (4.5%) showed an effect of 50% or more. Effects have a minus sign here. Many of the other results were omitted from the sample, so strong results are more common in it than they were.
# Target: human ether-à-go-go-related gene (hERG) potassium channel (human, UniProt Q12809)
# Test: primary screen, population patch clamp on CHO cells stably expressing hERG; higher = less effect of the substance
# 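Note: peak tail current of the secondary pulse compared with the same well before compound.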
# Sequence of human ether-à-go-go-related gene (hERG) potassium channel (Q12809 whole entry, looked up): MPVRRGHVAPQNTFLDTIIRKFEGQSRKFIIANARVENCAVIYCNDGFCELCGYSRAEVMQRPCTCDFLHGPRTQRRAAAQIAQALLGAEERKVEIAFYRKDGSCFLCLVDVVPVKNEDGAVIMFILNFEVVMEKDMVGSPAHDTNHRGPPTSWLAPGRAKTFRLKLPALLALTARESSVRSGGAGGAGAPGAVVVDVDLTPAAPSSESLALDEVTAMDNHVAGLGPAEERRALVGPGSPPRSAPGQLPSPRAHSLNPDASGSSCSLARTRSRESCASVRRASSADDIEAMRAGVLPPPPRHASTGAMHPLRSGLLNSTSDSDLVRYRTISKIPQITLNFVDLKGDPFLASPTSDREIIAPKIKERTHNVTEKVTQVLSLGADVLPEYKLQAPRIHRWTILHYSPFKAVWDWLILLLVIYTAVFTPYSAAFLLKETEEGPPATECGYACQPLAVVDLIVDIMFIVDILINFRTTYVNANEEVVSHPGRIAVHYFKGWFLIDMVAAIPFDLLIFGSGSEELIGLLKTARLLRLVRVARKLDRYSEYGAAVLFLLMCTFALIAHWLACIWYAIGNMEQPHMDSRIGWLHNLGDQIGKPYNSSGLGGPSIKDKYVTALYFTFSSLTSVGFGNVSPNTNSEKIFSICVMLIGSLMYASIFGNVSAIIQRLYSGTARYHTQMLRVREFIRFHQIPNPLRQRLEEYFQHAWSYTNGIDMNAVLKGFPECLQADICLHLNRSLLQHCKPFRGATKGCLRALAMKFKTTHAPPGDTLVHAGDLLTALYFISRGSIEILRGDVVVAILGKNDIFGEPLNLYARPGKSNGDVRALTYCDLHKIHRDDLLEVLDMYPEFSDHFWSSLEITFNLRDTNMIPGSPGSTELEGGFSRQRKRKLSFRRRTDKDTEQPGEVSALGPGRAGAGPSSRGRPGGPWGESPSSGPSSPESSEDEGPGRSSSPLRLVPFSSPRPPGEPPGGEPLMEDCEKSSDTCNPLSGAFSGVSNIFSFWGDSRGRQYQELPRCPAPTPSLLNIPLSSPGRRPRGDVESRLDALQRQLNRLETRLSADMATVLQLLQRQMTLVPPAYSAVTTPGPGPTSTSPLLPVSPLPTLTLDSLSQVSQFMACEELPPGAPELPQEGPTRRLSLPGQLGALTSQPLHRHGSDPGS
row,Structure (SMILES),"hERG current change (%, negative = inhibition) at 10uM"
1,O=C(O)COc1ccc(Br)cc1/C=N\Nc1ccccn1,15.2%
2,O=C(CSc1nnc(-c2cccs2)n1C1CC1)NCC1CCCO1 (stereo not drawn),-0.536%
3,O=C(CCN1C(=O)C2C3C=CC(C3)C2C1=O)N1CCN(c2cccc(Cl)c2)CC1 (stereo not drawn),-38.4%
4,O=C(O)C(=O)O.O=[N+]([O-])c1ccc(S(=O)(=O)N2CCN(Cc3ccco3)CC2)cc1,15.3%
5,O=C(NCc1cccs1)C1CCN(S(=O)(=O)c2ccc(Br)s2)CC1,-14.8%
6,COc1cccc(NC(=O)C(C)Sc2nnc(C3CC3)n2C2CC2)c1 (stereo not drawn),-67%
7,COc1cc(/C=N/NS(=O)(=O)c2ccc(C)c([N+](=O)[O-])c2)cc([N+](=O)[O-])c1O,18.1%
8,O=C(/C=C/c1ccc([N+](=O)[O-])cc1)NCCc1ccccc1,-14.4%
9,CC(=O)c1ccc(N2CCN(C(=O)C3CCN(S(=O)(=O)c4ccc(F)cc4)CC3)CC2)cc1,-52.6%
10,CCc1ccc(NC(=O)COc2coc(CN3CCN(c4ccccc4)CC3)cc2=O)cc1,12.3%
11,CC1CCCCC1N1CCN(C(=O)c2cccc(F)c2)CC1.O=C(O)C(=O)O (stereo not drawn),-17.5%
12,Cc1cc(C)c2nc(N(CCCN(C)C)C(=O)c3ccc4c(c3)CCCC4)sc2c1.Cl,-3.72%
13,O=C(c1cccc(F)c1)N1CCN(c2ccc([N+](=O)[O-])c(N3CCOCC3)c2)CC1,-25%
14,COc1cccc(NC(=O)N(CCCN2CCOCC2)C(C)c2cc3cccc(OC)c3o2)c1 (stereo not drawn),-29.4%
15,CC(/C=N/Nc1ccc2nncn2n1)=C\c1ccccc1,-51.8%
16,Cn1c(SCc2ccc(Br)cc2)nc2c(c1=O)SCC2,-18.6%
17,Cc1ccc(-n2c(SCC(=O)Nc3ccc4cn[nH]c4c3)nnc2-c2ccco2)cc1,-62.4%
18,O=C(Nc1ccccc1Cl)c1cc[n+]([O-])cc1,27.8%
19,CN(CC(=O)Nc1ccccc1C(F)(F)F)C(=O)c1ccc(-c2ccc(Cl)cc2)o1,-13.7%
20,CCc1ccc(NC(=O)CSc2nc(=O)n(CCCN3CCOCC3)c3c2CCCC3)cc1,-54.7%
21,COc1ccc(S(=O)(=O)N2CCC(C(=O)NCCC3=CCCCC3)CC2)cc1OC,-23.5%
22,O=C(CSc1ncc(-c2ccccc2)nn1)NCc1ccco1,-23.6%
23,Cc1ccc(-n2[nH]c(C)c(C=Nc3ccc(S(=O)(=O)N4CCOCC4)cc3)c2=O)c(C)c1,-7.6%
24,COc1cc(OC)c(OC)cc1CN1CCN(c2ccc(F)cc2)CC1,-68.5%

row,Structure (SMILES),"hERG current change (%, negative = inhibition) at 10uM"
1,CCN1CCN(C(=O)COc2ccc3c(c2)C(=O)CC2(CCN(C(C)=O)CC2)O3)CC1,20.5%
2,CSc1cccc(NC(=S)N2CCC(N(C)C3CCCCC3C)CC2)c1 (stereo not drawn),-58.2%
3,COc1ccc(Nc2nc3ccccc3n2C)cc1,11.3%
4,CC1(CCc2ccccc2)NC(=O)N(Cc2nnc(-c3ccccc3Br)o2)C1=O (stereo not drawn),-26%
5,CCOc1ccc(N(C)Cc2cc(=O)oc3ccc(OCC)cc23)cc1,-1.17%
6,O=C(CCNS(=O)(=O)c1ccccc1C(F)(F)F)N1CCN(c2ccccc2O)CC1,-26.9%
7,Cc1cc(C)c2cc(CN(CCN(C)C)C(=O)Nc3ccccc3Cl)c(=O)[nH]c2c1,-55.3%
8,CC(=O)N1CCN(Cc2ccc(Br)s2)CC1,-2.46%
9,Cc1ccc(-c2noc(CCC(=O)NCCN3CCN(Cc4ccccc4)CC3)n2)cc1,-49%
10,CN1C(=O)OC(C)(C)C1=O,-2.78%
11,COc1ccc(CN2CCCC(C(=O)Nc3cccc(-n4cccn4)c3)C2)cc1 (stereo not drawn),-58.9%
12,Cc1ccc(C(=O)N/C(=C\c2ccccc2)C(=O)NCc2ccncc2)cc1,-71.2%
13,CC1(C(=O)Nc2nnc(SCc3ccccc3)s2)Cc2ccccc2C(=O)O1 (stereo not drawn),-24.6%
14,COc1ccc(-c2[nH]ncc2CN(CCO)Cc2cccs2)c(F)c1,4.65%
15,COCCN1CN=C(NS(=O)(=O)c2ccc(C)cc2)NC1,16.3%
16,CN(C)S(=O)(=O)c1ccc(N2CCCC2)c(C(=O)N2CCN(c3ccc([N+](=O)[O-])cc3)CC2)c1,-76.7%
17,O=C(/C=C/c1cccc(Cl)c1)NCCN1CCOCC1,-14.7%
18,CCN1CCCC1CNC(=O)c1ccccc1Cl (stereo not drawn),-10.6%
19,O=Cc1c(NCc2ccccc2F)c2ccccc2[nH]c1=O,13.8%
20,Cc1ccc(/C=N/NC(=O)c2cc(C)oc2C)cc1,4.58%
21,Cc1ccc(C#CC[N+]2(C)CCCCC2)cc1.[Br-],14%
22,COc1ccc(S(=O)(=O)N2CCCC(C(=O)N3CCN(c4ccccc4)CC3)C2)cc1Cl (stereo not drawn),-62%
23,O=C(N/N=C/c1cccs1)c1cccc(NC(=O)c2ccc(Cl)cc2)c1,7.57%
24,CC1CCc2c(sc(NC(=O)CN3CCN(C(=O)c4ccco4)CC3)c2C#N)C1 (stereo not drawn),-41.5%

row,Structure (SMILES),"hERG current change (%, negative = inhibition) at 10uM"
1,C=CCC(CC=C)(C(=O)O)c1ccccc1,-8.46%
2,Cc1ccc(S(=O)(=O)CC(=O)N(CCCN(C)C)c2nc3ccc(C)cc3s2)cc1.Cl,-43.9%
3,COc1ccc(C(=O)N/C(=C\c2ccco2)C(=O)NCCCn2ccnc2)cc1,-19.7%
4,CCN1CCN(c2cc(C)c3cc(NC(=O)c4cnccn4)ccc3n2)CC1,-16.2%
5,CC(Oc1ccc(F)cc1F)C(=O)NNC(=S)NCC1CCCO1 (stereo not drawn),9.12%
6,O=C1NC(=O)C(=Cc2ccc3c(c2)OCO3)C(=O)N1,15.3%
7,Cc1ccc(F)cc1CNC(=O)c1cc(COc2ccc3ncccc3c2)on1,5.04%
8,CCn1c2ccccc2c2nnc(SCCN3CCCCC3)nc21,-39.1%
9,CCN(CC)CCC(c1ccc(N(C)C)cc1)c1c(O)cc(OC)cc1OC (stereo not drawn),-0.431%
10,O=C1C=C(NCc2ccc(Cl)cc2)CC(c2ccco2)C1 (stereo not drawn),-82.2%
11,CC1CCCCN1C(=O)C1CCN(S(=O)(=O)c2ccc(-n3cnnn3)cc2)CC1 (stereo not drawn),-61.5%
12,Cc1ccccc1NC(=S)N(Cc1cccnc1)Cc1ccccc1Cl,-11.6%
13,CCOC(=O)N1CCN(c2nnc(-c3ccc(C)cc3)c3ccccc23)CC1,-70.1%
14,COc1ccc(S(=O)(=O)N2CCC(C(=O)N3CCc4ccccc4C3)CC2)cc1C,-19.7%
15,Cc1nc(NNC(=O)c2ccc(Cl)cc2Cl)cc(-c2ccccc2)n1,6.97%
16,CC1CC(=S)Nc2ccccc2S1 (stereo not drawn),11.1%
17,c1ccc(CCN2CN=C(Nc3nc4ccccc4s3)NC2)cc1,-1.49%
18,O=C(Cc1ccccc1)N[C@H](c1ccccc1)P(=O)(O)CO,8.47%
19,CC(C)n1c(SCc2cc(=O)[nH]c3ccccc23)nc2c1c(=O)n(C)c(=O)n2C,-7.13%
20,CC(C)Cn1c(CCCNC(=O)c2ccc(F)cc2)nc2ccccc21,-50.3%
21,O=C(NCCCN1CCC(Cc2ccccc2)CC1)C1CC(=O)N(C2CCCC2)C1 (stereo not drawn),-34.8%
22,Cc1oc(-c2cccc(Cl)c2)nc1CN1CCC(C(=O)NCC2CCCO2)CC1 (stereo not drawn),-57.1%
23,CCOC(=O)C1CCCN(C(=O)/C=C/c2ccc(OC)cc2)C1 (stereo not drawn),-23.6%
24,O=C(O)c1cc(N2C(=O)C3CC=CCC3C2=O)ccc1NCc1cccnc1 (stereo not drawn),15%

row,Structure (SMILES),"hERG current change (%, negative = inhibition) at 10uM"
1,Cc1nn(CC(=O)Nc2ccc(C(=O)N3CCCC3)cc2)c(=O)c2ccccc12,-1.72%
2,C=CCn1c(SCc2cccc(C#N)c2)nnc1-c1ccccc1O,-30.4%
3,CN(C)C(=O)Cn1c(SCC(=O)NC2CCCCC2)nc2ccccc21,7.7%
4,COc1ccc(C(=O)N/C(=C/c2cccnc2)C(=O)NCc2ccco2)cc1OC,9.12%
5,CC(C)(C)c1ccc(-n2ncc3c2CCCC3NC(=O)C2(C(N)=O)CC2)cc1 (stereo not drawn),-29.1%
6,CC(=O)Nc1ccc(/C=C/C(=O)c2ccccc2)cc1,9.09%
7,CCOC(=O)COc1ccc(S(=O)(=O)Nc2ccc3c(c2)OCCO3)cc1,-3.24%
8,O=C(c1ccc(-c2ccccc2)c(F)c1)C1CCCN(C(=O)c2cncs2)C1 (stereo not drawn),-18.4%
9,COc1ccccc1C(=O)NC(C)c1ccc(-n2ccnc2)cc1 (stereo not drawn),-52.6%
10,CCCOc1ccccc1N/C(=N\S(=O)(=O)c1ccc(C)cc1)Nc1nc(C)cc(C)n1,26.1%
11,CC(C)(C)C(=O)Nc1ccccc1C(=O)Nc1ccccn1,3.65%
12,COc1ccccc1C1CCN(c2ccc(CO)cc2[N+](=O)[O-])CC1,4.52%
13,CCOC(=O)c1c(NC(=O)COC(=O)Cc2ccccc2[N+](=O)[O-])sc(C(=O)N(C)C)c1C,-68.9%
14,CCN(CC)CCNCc1ccc(-c2ccc(Cl)cc2)o1.Cl,-72.8%
15,CCC(=O)c1ccc(OCC(=O)Nc2ccccc2C(=O)NC2CC2)cc1,-6.53%
16,N#C/C(=C\C=C\c1ccccc1)c1nc(-c2ccc3c(c2)OCO3)cs1,-3.96%
17,CCCCCn1c(=O)c(C(=O)NCc2ccccc2)c(O)c2ccccc21,15.2%
18,c1ccc2[nH]c(SCc3cscn3)nc2c1,2.76%
19,Cc1nn(Cc2n[nH]c(=S)n2Cc2ccccc2)c(C)c1Cl,14%
20,C/C(=N\NC(=O)CNc1ccccc1)c1ccccc1,-12.8%
21,C=CCSc1nnc2nc3[nH]c4c(C)cccc4c3nn12,4.32%
22,COc1ccc(N2C(=O)C(CN3CCCCC3)C2c2ccccc2)cc1 (stereo not drawn),-12%
23,NNC(=O)COc1ncn(-c2ccccc2)n1,18%
24,CN(CCC#N)C(=O)COC(=O)[C@H](Cc1ccccc1)N1C(=O)c2ccccc2C1=O,-2.25%
